The values that follow come from PMC5540273 (PLoS ONE, 2017).

Test systems include KIT-autoinhibited; KIT; LATS1; LATS2; LCK; LIMK1; LIMK2; LRRK2.
Details in all cases: concentration: 1 μM, replicates: in singlicate; n = 1
The subject of another test is T1, LKB1.
T1 construct: gene STK11

For another test, the system named is T2, LOK.
T2 construct: gene STK10
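Also: KINOMEscan kinase panel screen.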

Consider `CC(=O)Nc1ccc(COc2ccc(Nc3ccnc4cc(-c5ccccn5)ccc34)cc2)cc1.Cl` [GW440148], for which the “%Inh” value in the test with KIT-autoinhibited is on record as 72%; with KIT, 100%; with LATS1, 0%; in the test with LATS2, 0%; in the test with LCK it was 31%; with LIMK1, 0%. Besides, the “%Inh” value is recorded as 0% in the test on LIMK2, 20% in the test on LKB1, 7% in the test on LOK and 0% with LRRK2.
For the molecule `Cc1nnc(-c2ccc3occ(-c4ccc(C(C)O)cc4)c3c2)o1` (centres unmarked), the “%Inh” value came out at 0% in the test with KIT-autoinhibited; 11% in the test on KIT; 15% with LATS1; 12% with LATS2; 2% in the test with LCK; 29% in the test with LIMK1. For the same molecule, the “%Inh” value in the test with LIMK2 worked out at 0%; with LKB1 it was 7%; in the test with LOK, 4%; with LRRK2, 4%.
Turning to `NS(=O)(=O)c1cccc(-c2ccc3nccc(-c4cccc(S(N)(=O)=O)c4)c3c2)c1` [GW867253], the “%Inh” value came out at 25% in the test with KIT-autoinhibited; 0% in the test on KIT; 0% with LATS1; 0% in the test with LATS2; 0% with LCK; 0% with LIMK1. In addition, the “%Inh” value in the test on LIMK2 was found to be 0%; with LKB1 it was 0%; in the test with LOK, 2%; in the test with LRRK2 it was 0%.
For `COc1ccc(Nc2ncc(C#N)c(Nc3ccccc3C(N)=O)n2)cc1N1CCN(C)CC1.Cl` [GSK1558669], the “%Inh” value with KIT-autoinhibited is given as 96.1%; in the test on KIT it was 99.9%; in the test on LATS1, 78%; with LATS2, 98.9%; in the test with LCK, 100%; with LIMK1 it was 85%. The “%Inh” value in the test with LIMK2 amounted to 93.4%; with LKB1 it was 58%; in the test with LOK, 99%; in the test on LRRK2 it was 98.8%.
Consider `O=C1NC(=O)C(N2CCc3ccccc32)=C1c1cccc(Cl)c1` [SB-408010], for which the “%Inh” value worked out at 0% with KIT-autoinhibited; 13% in the test with KIT; 0% in the test on LATS1; 10% in the test with LATS2; 10% in the test with LCK; 0% in the test with LIMK1. Also, the “%Inh” value in the test with LIMK2 stood at 0%; in the test on LKB1, 0%; in the test on LOK it was 0%; in the test with LRRK2, 9%.
